A selection: hits, their analogues and other compounds. The true share with any hit is near 0.82%.
GPT2 inh – Primary qHTS assay for inhibitors of Glutamate pyruvate transaminase 2 (GPT2). 100,000 tested, 0.25% active. Potency, µM (doses to about 57.7 µM), for the others: at the top dose activity change, negative = inhibition, most hits filed as inhibitors. Recombinant GPT2, coupled pyruvate oxidase/HRP Amplex Red fluorescence. Alanine aminotransferase 2 (Homo sapiens), Q8TD30; note: potency is the fitted concentration of half-maximal effect; nearly all actives have a fitted effect of over 60% in size
Target sequence (Q8TD30 whole entry, looked up): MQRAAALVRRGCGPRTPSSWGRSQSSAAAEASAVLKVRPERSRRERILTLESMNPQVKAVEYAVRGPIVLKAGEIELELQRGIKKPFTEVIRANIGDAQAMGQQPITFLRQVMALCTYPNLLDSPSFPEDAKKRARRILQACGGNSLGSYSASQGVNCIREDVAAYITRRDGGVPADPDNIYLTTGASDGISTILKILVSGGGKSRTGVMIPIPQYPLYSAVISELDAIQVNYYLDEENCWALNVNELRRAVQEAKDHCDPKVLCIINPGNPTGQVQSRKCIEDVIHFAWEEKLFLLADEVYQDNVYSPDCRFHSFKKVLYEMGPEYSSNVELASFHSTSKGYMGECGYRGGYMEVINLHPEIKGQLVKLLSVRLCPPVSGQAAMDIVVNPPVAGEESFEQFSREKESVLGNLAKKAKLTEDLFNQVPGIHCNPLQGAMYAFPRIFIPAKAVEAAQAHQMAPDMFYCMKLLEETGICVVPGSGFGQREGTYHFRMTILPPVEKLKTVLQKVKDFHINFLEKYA
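Inhibition is scored from Amplex Red fluorescence generated when pyruvate oxidase and HRP act on pyruvate released by GPT2. Reactions contain 10ng/uL enzyme, 250uM a-KG and 2mM L-alanine and run 30 min at room temperature.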
IP6K1 inhibitor – Primary qHTS assay for small molecule inhibitors of Inositol hexaphosphate kinase 1 (IP6K1); Inositol hexakisphosphate kinase 1 (Homo sapiens), Q92551; activity change, % (series mostly up to about 58 µM); AID 1645851, 2021; 140,000 tested, 0.81% active; IP6K1 kinase, ADP-Glo luminescence, 2 h; hits give low values; in the data active = activity change below about -25%
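ADP-Glo luminescence measures ADP made by human IP6K1 during a 2 h RT reaction with ATP/IP6 (mix at 1.3 mM/130 uM); top library doses 57.5 and 19.1 uM final.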
IP6K1 conf – Confirmatory qHTS assay for small molecule inhibitors of Inositol hexaphosphate kinase 1 (IP6K1); recombinant IP6K1 kinase, ADP-Glo luminescence, 2 h; 1,200 tested, 13% active; shares compounds with IP6K1 inhibitor; Potency, µM (doses to about 49 µM), for inactives: top-dose activity change, negative = inhibition, hits mostly inhibitors; note: potency is the fitted concentration of half-maximal effect; nearly all actives have a fitted effect of over 65% in size
An asterisk follows results filed as active; i = inactive; ? = inconclusive; · = no result shown; [ ] = another dose, or the depositor's remark. Unless noted, calls come from the whole dose curve; as a rule, active = well fitted curve in the direction sought with a large enough effect; inconclusive = small, poorly fitted or top-dose-only effect, or another doubt; inactive = no such curve, though single readings can be large; an effect the other way counts as inactive or inconclusive. % is set by controls: 0 for no effect and ±100 for the full control effect.

SMILES	GPT2 inh	IP6K1 inhibitor	IP6K1 conf
COc1ccc(NC(=O)C2CCC(CNS(=O)(=O)c3csc(C(N)=O)c3)CC2)cc1 (configuration not stated)	·	-39*	?
Cc1cc(C)c(CNC(=O)c2cc(-c3cccnc3)cc3c2OCCN3C)c(=O)[nH]1	5%[88.5 µM]	-28*	-30%
O=C(NCc1ccccc1Cl)C1CCN(Cc2ccccc2-c2ccccc2F)CC1	·	8	·
Cc1ccc(C2=Nc3ccccc3NC(c3ccncc3)=N2)cc1	·	-30*	9%
CN(C)c1ccc(C(=O)N2CCc3cn(C)c4cccc(c34)C2)cc1	0%	12	·
Cc1ccc2c(c1)cc1c(=O)n(Cc3ccc(Cl)cc3)nc(C)n12	·	-7	·
O=C(CC1N=C2c3ccccc3N=C(SCc3ccccc3Cl)N2C1=O)NCc1cccs1 (configuration not stated)	·	-17	·
CN1C(=O)N(C)C2(CCN(c3cc(C4CC(O)C4)ncn3)CC2)C1=O (configuration not stated)	i	-1	·
COc1cccc(-c2cc(C(=O)NCc3c(C)cc(C)[nH]c3=O)c3c(c2)N(C(C)C)CCO3)c1OC	0%	-18	·
C=C1CC23CC(=O)C4C(CO)(CO)CCCC4(C)C2CCC1C3 (configuration not stated)	i	30	·
CNC(=O)[C@@H](c1ccccc1F)N1CCC[C@H]1C(=O)N1CCOCC1	2%[88.5 µM]	0	·
CCCN1CCN(CCCNC(=O)c2ccc3c(c2)sc2nc(-c4ccc(C)cc4)cn23)CC1	·	-4	·
O=C(Cc1c[nH]c2ncc(-c3cccc(CO)c3)cc12)NCc1cccnc1	3%[88.5 µM]	-10	·
O=C1Nc2nc(-c3c(O)cccc3OCC3CC3)cc([C@@H]3CCCNC3)c2CO1	i	-11	-17%
O=C1c2cccc(O)c2C(=O)c2c(O)cccc21	i	0	·
CC(NC(=O)c1ccccc1)c1nc2ccccc2n1Cc1ccc(Cl)cc1 (configuration not stated)	·	17	·
O=C(Cc1c[nH]c2ncc(-c3ccc(Oc4ccccc4)cc3)cc12)NCc1cccnc1	2%[88.5 µM]	-15	·
CN(Cc1ccccc1)C(=O)c1ccnc(-c2nnc3ccc(N(C)c4ccccc4)nn23)c1	0%	-3	·
CC(C)c1nnc(NC(=O)c2nc(S(=O)(=O)Cc3ccccc3)ncc2Cl)s1	·	-3	·
CCNC(=O)N1CCCCCNC(=O)[C@@H]2CCC[C@@H]21	4%	5	·
CCCC(=O)c1ccc(OC(=O)c2c(-c3ccccc3Cl)noc2C)cc1	·	-35*	-12%
CCCCN(Cc1ccccc1)S(=O)(=O)c1cc(Br)cc2c1N(C(C)=O)CC2	·	-27*	10%
C[C@H](O)c1onc(-c2ccccc2)c1C(=O)N1CCN(C)CC1	-26%[88.5 µM]	12	·
CCOC(=O)C1CCN(c2c(C(=O)c3ccc(C)cc3)cnc3ccc(F)cc23)CC1	·	6	·
O=C(c1ccc(N2CCCC(CO)C2)nc1)N1CCC(N2CCOCC2)CC1 (configuration not stated)	i[11.5 µM]	-35*	13%
SMILES	GPT2 inh	IP6K1 inhibitor	IP6K1 conf
Cc1ccc(NC(=O)Cn2ncn3c(cc4ccccc43)c2=O)cc1C	·	-28*	-7%
Cc1nc([C@@H]2CN(C(=O)c3nccc4ccccc34)C[C@H]2C(N)=O)n[nH]1	i	10	·
Cc1ccc([N+](=O)[O-])c(Oc2ncnc3c2oc2ccccc23)c1	·	-29*	3%
CCc1cc(N2CCC(Oc3ccccc3OC)(C(=O)O)CC2)nc(C)n1	3%[11.5 µM]	-32*	-11%
Cn1cnc2c(F)c(Nc3ccc(Br)cc3Cl)c(C(=O)NOCCO)cc21	4%	15	-13%
CNC(=O)c1cccc(-c2cnc3[nH]cc(CC(=O)Nc4ccccc4Cl)c3c2)c1	-15%[88.5 µM]	-26*	?
Cc1cc(C)c2oc(-c3cccc(NC(=O)c4ccco4)c3)nc2c1	·	-1	·
O=C(NCc1cccnc1)c1cc(-c2ccccc2F)cc2c1OCCN2Cc1cccnc1	?	-28*	?
COc1ccc(-c2nc3c(c(SCc4cc(C)ccc4C)n2)Cc2c(CO)cnc(C)c2O3)cc1	·	-1	·
CC(C)CNC(=O)c1ccnc(-c2nnc3ccc(Nc4ccccc4)nn23)c1	-28%[88.5 µM]	-28*	?
COCC1CN(C(C)=O)CC12CCN(S(=O)(=O)c1ccc(C#N)cc1)CC2 (configuration not stated)	-5%	2	·
CCOc1ccc(OC(=O)c2c(-c3ccccc3Cl)noc2C)cc1	·	4	·
CCNC(=O)N1CCC(c2nc(-c3cccn3C)no2)CC1	i	11	·
O=C(C1CC(=O)N(C2CCCC2)C1)N1CCN(c2ccc(Cl)cn2)CC1 (configuration not stated)	?	3	·

Bioassay records as filed in PubChem.
